Source: PubChem (National Center for Advancing Translational Sciences (NCATS))
CCT chaperon mod: modulators of cytosolic chaperonin (CCT/TRiC) activity; AID 651819; purified chaperonin ATPase assay, HTRF ADP detection, 30 min; 360,000 compounds, 0.3% hits; activity change, % (test concentration not listed), hits read low; in the data active = activity change below about -30%; also: % is scaled to controls: 0 for no effect and ±100 for the full control effect
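TRiC at 40 or 20 nM final (batch-dependent) in 30 mM Tris pH 7.4, 100 mM KCl, 5 mM MgCl2, 1 mM DTT, with compound at single 76 uM and 10 uM ATP, 30 min at 37 deg C. ADP detected by HTRF Transcreener, 665/615 ratio.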
Mm-Cpn inhibitor: blocks the Methanococcus maripaludis chaperonin Mm-Cpn | purified Mm-Cpn ATPase, ADP Transcreener TR-FRET | AID 504842 | 330,000 compounds, 0.031% hits | Potency, µM (top dose mostly 76.9 µM), for inactives: at the highest dose activity, negative = inhibition, usual class: inhibitors; also: potency is read from the fitted curve at half-maximal effect; % is scaled to controls: 0 for no effect and ±100 for the full control effect; nearly all actives have a fitted effect of over 80% in size
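Eu-cryptate anti-ADP/ADP-d2 competition gives a ratio inversely related to ADP. Enzyme at 25 nM was pre-exposed to compound for 10 min, then given 10 uM ATP for 30 min, 37°C throughout.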
USP2a inh: USP2a (human) protease inhibition; O75604; USP2 core, Ub-CHOP2 coupled fluorogenic reporter, 485/531; Potency, µM (doses to about 38.3 µM), for inactives: at the top dose activity change, negative = inhibition, usual class: inhibitors; 330,000 compounds, 0.01% hits;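 also: potency is read from the fitted curve at half-maximal effect; plate controls were DMSO wells for no effect and full inhibition by NEM control for full effect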
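USP2 core (10nM final) preincubated 30min RT with compound in 20mM Tris-HCl pH 8.0, 2mM CaCl2, 2mM beta-mercaptoethanol, 0.05% CHAPS; 25nM Ub-CHOP2 plus 25nM reporter substrate added, fluorescence (Ex485/Em531) read after 60min.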
S-ASM inh: inhibitors of human secretory acid sphingomyelinase | P17405 | placental ASM, HMU-PC fluorogenic substrate, 60 min | Potency, µM (highest dose often 57.5 µM), inactives show at the highest dose activity change, negative = inhibition, hits mostly inhibitors | 340,000 compounds, 0.006% hits; also: potency is read from the fitted curve at half-maximal effect
Target sequence (P17405 47-631 limits assumed): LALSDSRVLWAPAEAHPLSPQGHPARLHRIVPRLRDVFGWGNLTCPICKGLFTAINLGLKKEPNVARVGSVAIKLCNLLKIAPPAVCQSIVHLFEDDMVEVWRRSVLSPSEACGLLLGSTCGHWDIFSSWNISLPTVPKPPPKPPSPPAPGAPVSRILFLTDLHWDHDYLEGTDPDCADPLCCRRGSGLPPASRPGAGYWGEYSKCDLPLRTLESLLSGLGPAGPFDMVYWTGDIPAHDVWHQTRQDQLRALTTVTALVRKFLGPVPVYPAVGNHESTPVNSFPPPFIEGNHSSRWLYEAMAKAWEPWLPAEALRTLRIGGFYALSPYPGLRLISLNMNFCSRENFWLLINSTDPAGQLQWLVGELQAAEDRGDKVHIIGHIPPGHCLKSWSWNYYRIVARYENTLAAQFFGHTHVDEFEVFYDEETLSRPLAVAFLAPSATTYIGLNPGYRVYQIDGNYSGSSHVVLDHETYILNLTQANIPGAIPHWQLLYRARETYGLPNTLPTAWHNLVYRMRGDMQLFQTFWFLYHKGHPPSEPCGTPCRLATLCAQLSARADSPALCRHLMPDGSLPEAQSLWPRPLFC
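HMU-PC0 cleavage (9 uM final) by human placental ASM, 60 min at 37 °C following 10 min compound exposure at RT; stopped at pH 10, fluorescence Ex 386/Em 447 nm.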
Active calls of the source: *; ? = inconclusive; · = no result given. This is a sample that favours compounds with a hit; in the whole collection about 0.3% have one here. Unless noted, calls follow the shape of the dose curve; as a rule, active = well fitted curve in the direction sought with a large enough effect; inconclusive = small, poorly fitted or top-dose-only effect, or another doubt; inactive = no such curve, though single readings can be large; an effect the other way counts as inactive or inconclusive.

SMILES	CCT chaperon mod	Mm-Cpn inhibitor	USP2a inh	S-ASM inh
Cc1cc(C(=O)Nc2nnc(C(F)(F)F)s2)no1	0.2	1.3%	0.7%	4.4%
O=C(Nc1nnc2n1CCS2)c1ccco1	-73.4*	-0.4%	3.6%	-1.8%
CCOc1ccccc1N1CC(C(=O)N(Cc2nnc(-c3ccccc3Cl)o2)C2CC2)CC1=O (stereo unspecified)	-35.6*	-0.2%	-1.9%	0.5%
C#CCOCCOCCOCCNc1nc(N2CCN(C(=O)CCCCCCCCCCNC(=O)[C@H](CCCCN)n3cc(C)nn3)CC2)nc(N2CCN(C(=O)CCCCCCCCCCNC(=O)[C@@H]([C@H](C)CC)n3cc(CCCCCN)nn3)CC2)n1	·	0.4%	?	·
O=C(N/N=C/c1coc2ccccc2c1=O)c1cc(Br)c(O)c(Br)c1	2.0	0.4%	0.4%	-1.8%
CCCCOC(=O)c1ccc(NC(=O)CSC2=Nc3ccccc3C3CC=NN23)cc1 (stereo unspecified)	1.4	-1.6%	0.9%	-22.5%
CN1CCN(c2ccc(-c3cccc(NC(=O)COc4ccccc4)c3)nn2)CC1	-2.7	-2.7%	0.7%	-4.7%
CN(C)c1ccc2nc3ccc(=O)cc-3sc2c1	-1.4	·	·	·
COc1ccc(C2C3=C(CCCC3=O)Nc3nc(SCc4ccccc4)nn32)cc1OC (stereo unspecified)	-30.6*	-4.5%	2.4%	219.5%
O=C(CN1CCCC1)Nc1ccccc1Sc1ccc(Cl)cc1	-35.0*	-5.6%	-9.5%	5.7%
Cc1cc(C)c(C#N)c(Nc2cccc(C)c2C)n1	-43.7*	-3.1%	-0.1%	-0.9%
CC(=O)OCC1OC(n2c(-c3ccc(Cl)cc3)ccc(C#N)c2=S)C(OC(C)=O)C(OC(C)=O)C1OC(C)=O (stereo unspecified)	-0.3	·	·	-0.9%
COc1ccc(C2C(C#N)=C(N)Oc3c2oc(CO)cc3=O)c(OC)c1OC (stereo unspecified)	-34.4*	0.8%	0.5%	1.1%
COc1ccc(C(=O)N/C(=C/c2ccc(Cl)cc2)C(=O)NCc2ccncc2)cc1	-0.9	-0.8%	5.2%	6.3%
CCCCC(CC)Cn1c(O)c(/C=C2\C=NN=C2c2ccccc2)sc1=S (stereo unspecified)	0.6	-1.1%	3.0%	?
C#CCOCCOCCOCCNc1nc(N2CCN(C(=O)CCCCCCCCCCNC(=O)[C@H]([C@@H](C)CC)n3cc(CCCCCN)nn3)CC2)nc(N2CCN(C(=O)CCCCCCCCCCNC(=O)[C@@H]([C@H](C)O)n3cc(C)nn3)CC2)n1	-2.6	-20.4%	10µM*	-15.5%
CCCNC(=O)CN1C(=O)COc2ccc(S(=O)(=O)N3CC(C)CC(C)C3)cc21 (stereo unspecified)	-46.3*	-1.3%	2.6%	0.5%
Cc1ccc(-c2nnc(-c3cccc(NC(=O)c4cccs4)c3)o2)cc1	-44.3*	1.3%	0.0%	?
Cc1sc2nc(-c3cccs3)oc(=O)c2c1C	-0.6	2.2%	-2.5%	17.2%
Cc1cc2ccccc2n1CCNC(=O)C1CC1	0.6	-5.3%	2.4%	6.2%
CN(CC(=O)Nc1ccc(F)c(F)c1F)C(=O)CN1C(=O)NC2(CCCC2)C1=O	0.1	0.5%	-0.6%	2.7%
CCN(C[C@H]1N[C@@](C)(C(=O)OC)[C@H]2C(=O)N(Cc3ccccc3)C(=O)[C@@H]12)C(=O)c1ccc(F)cc1	-33.6*	-0.6%	-0.9%	0.9%
CCOC(=O)C1C(O)=CC(=O)CC1c1ccccc1 (stereo unspecified)	-1.8	-0.1%	-2.0%	9.8%
O=C(CCS(=O)(=O)c1cccs1)Nc1ccc(C(=O)NCc2ccc(F)cc2)cc1	0.5	-15.0%	-0.9%	-2.1%
COC(=O)NCC12CC3CC(C1)CC(CNC(=O)OC)(C3)C2	1.3	-1.0%	0.0%	-2.8%
SMILES	CCT chaperon mod	Mm-Cpn inhibitor	USP2a inh	S-ASM inh
COCc1cc(CNC(=O)C2CCC(=O)N(Cc3cccc(OC)c3)C2)[nH]n1 (stereo unspecified)	-47.9*	-0.7%	-0.1%	-3.1%
Cc1ccc(S(=O)(=O)NCC(=O)NCc2cc(=O)n(C)c(=O)n2C)cc1C	-79.5*	-16.2%	8.5%	-1.6%
Cc1ccc(C)c(N2CCN(S(=O)(=O)CC34CCC(CC3=O)C4(C)C)CC2)c1 (stereo unspecified)	-0.8	-0.4%	-14.6%	0.2%
CN(Cc1ccc(Cl)cc1)C(=O)c1ccccc1SCC(=O)N1CCCC1	-49.7*	1.3%	1.4%	1.4%
O=C(c1ccco1)N1CCN(c2nc3ccccc3n3nnnc23)CC1	0.5	-1.4%	3.8%	-0.6%
Cc1ccc(C)c(NS(=O)(=O)c2ccc3oc(=O)ccc3c2)c1	0.6	-2.1%	1.7%	2.6%
CCC(=O)N1c2ccccc2[C@@H](N(C(C)=O)c2ccccc2)C[C@H]1C	-78.7*	-0.8%	2.2%	6.1%
COc1cccc(CN2CC(C(=O)N(C)CCc3ccccc3)CCC2=O)c1 (stereo unspecified)	-1.5	-0.4%	1.1%	-0.9%
CC(=O)Nc1ccc(S[C@@H](CCN2CC[C@H](C(C)(C)C)CCC2=O)c2ccccc2)cc1	-36.1*	-2.0%	-0.3%	-14.3%
